Only some compounds are listed: those with a hit (about 12% of all), similar ones and a draw of the others.
Sfp inh – blocks B. subtilis Sfp PPTase activity; Biochemical Sfp PPTase activity, qHTS; Potency, µM, hits mostly inhibitors; actives 3.5% (n = 310,000); AID 1490;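 also: the enzyme is Sfp with the accession as filed and its product quenches rhodamine fluorescence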
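Buffer: 50 mM Hepes-Na pH 7.6, 10 mM MgCl2, 0.01% Nonidet P-40, 0.01% BSA. Enzyme 15 nM, pre-exposed to compound 15 min; substrates then added and fluorescence change tracked over 30 min.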
HP1b binding inh – blocks HP1-beta chromodomain binding to methylated histone tails; P83916; AlphaScreen HP1-beta / biotin-H3K9me3 peptide binding; Potency, µM (series often up to 114 µM), usual class: inhibitors; actives 0.56% (n = 390,000); also: nearly all actives have a fitted effect of over 70% in size
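Compound inhibition of the preformed complex between 50 nM HP1-beta and 50 nM biotinylated H3K9me3 peptide was read by AlphaScreen. Buffer was PBS pH 7.4 with 0.01% Tween-20. Incubations ran 30 min at room temperature, with 10 ug/mL donor/acceptor beads.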
JMJD2A Tudor inh – inhibitors of human JMJD2A Tudor domain. AlphaScreen JMJD2A-Tudor / H3K4me3 peptide binding. Potency, µM (titrated, usually from 114 µM), actives largely listed as inhibitors. actives 4.4% (n = 390,000). AID 504339; also: nearly all actives have a fitted effect of over 50% in size
BAZ2B inh – inhibitors of human BAZ2B bromodomain; Potency, µM (series often up to 114 µM), actives largely listed as inhibitors; AID 504333; actives 4.4% (n = 360,000); AlphaScreen BAZ2B-H3K14Ac peptide displacement; Q9UIF8; also: nearly all actives have a fitted effect of over 60% in size
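AlphaScreen displacement of biotin-H3(5-23)K14Ac peptide (50 nM final) from BAZ2B (50 nM final) in PBS pH 7.4, 0.01% Tween-20; complex preformed 30 min RT, then compounds (top 110 uM) 30 min RT, beads 20 min dark.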
G9a inh – inhibitors of human histone lysine methyltransferase G9a. AID 504332. actives 8.8% (n = 350,000). Potency, µM (top dose mostly 102 µM), usual class: inhibitors. G9a H3K9 monomethylation, AlphaScreen, 2 h. Q96KQ7; also: nearly all actives have a fitted effect of over 75% in size
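Methyltransferase reactions run at room temperature for 2 h (20 nM enzyme, 500 nM biotin-H3K9 peptide, 20 uM SAM) after a 15 min compound preincubation; product detected by AlphaScreen beads and anti-H3K9me1 antibody.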
PLK1 PBD inh – PLK1 (human) polo-box domain binding inhibition; Plk1 PBD binding of FITC phosphopeptide, fluorescence polarization; Potency, µM, actives largely listed as inhibitors; actives 2.8% (n = 360,000); AID 720504; also: series mostly up to about 57 µM; nearly all actives have a fitted effect of over 65% in size
Large screens that a line does not name were inactive. Calls follow the shape of the dose curve; as a rule, active = well fitted curve in the direction sought with a large enough effect; inconclusive = small, poorly fitted or top-dose-only effect, or another doubt; inactive = no such curve, though single readings can be large; an effect the other way counts as inactive or inconclusive.

COC(=O)CC1C(C)(C)C(OC(C)=O)[C@@]2(O)C=C3C4CC(=O)OC(c5ccoc5)[C@]4(C)CCC3[C@@]1(C)C2=O (stereo partly drawn)	none (no result: HP1b binding inh, JMJD2A Tudor inh, BAZ2B inh, PLK1 PBD inh)
O=C(CN1CCN(Cc2ccccc2Cl)CC1)N/N=C/C=C/c1ccco1	G9a inh inconclusive
Cc1ccc(C)c(-n2c(Cc3cccs3)n[nH]c2=S)c1	JMJD2A Tudor inh 10µM, G9a inh 1.58µM
CCc1ccc2occ(CC(=O)Nc3sc4c(c3C(=O)OC)CCC4)c2c1	BAZ2B inh inconclusive, G9a inh inconclusive (no result: Sfp inh, PLK1 PBD inh)
COc1cc(OC)c(/C=N/N2CCN(c3ccccc3OC)CC2)c(OC)c1	JMJD2A Tudor inh inconclusive, BAZ2B inh inconclusive
NC(=O)C1CCN(C(=O)C2CC(=O)N(c3ccc(F)cc3)C2)CC1 (stereo not drawn)	G9a inh inconclusive
S=C(NCc1ccccn1)Nc1ccccc1	BAZ2B inh 79µM
C=CCSc1nc(C)c(CCC(C)C)c(=O)[nH]1	PLK1 PBD inh 27µM
O=[N+]([O-])c1ccccc1/C=N/N1CCN(Cc2ccccc2)CC1	HP1b binding inh inconclusive, JMJD2A Tudor inh 25.1µM, BAZ2B inh 28.2µM, G9a inh 39.8µM
O=C(NC(=S)Nc1cccc(Cl)c1N1CCCCC1)c1ccco1	BAZ2B inh inconclusive
Cc1ccc(CN(CCO)CCO)cc1	none
Cc1ccc(C(=O)CSc2nc3ccccc3c(=O)[nH]2)cc1	G9a inh 45µM
COc1cc(/C=N/NC(=O)Cc2ccc(Br)cc2)cc(OC)c1O	G9a inh 50.1µM
CC1=N/C(=C\c2ccccc2Cl)C(=O)O1	none (no result: Sfp inh, BAZ2B inh, G9a inh)
O=C(CSc1ccc2c(c1)OCCO2)N1CCN(c2ccccc2O)CC1	G9a inh 50µM (no result: Sfp inh)
CCc1ccc(/C=C2\SC(=S)N(CCC(=O)NCCCN3CCOCC3)C2=O)cc1	JMJD2A Tudor inh inconclusive, BAZ2B inh 35µM (no result: G9a inh)
C=CCn1c(-c2csc3ccccc23)n[nH]c1=S	JMJD2A Tudor inh 18µM, G9a inh inconclusive
Cc1ccc(C2Nc3ccccc3-n3c(-c4ccccc4)c4c(=O)n(C)c(=O)n(C)c4c32)cc1 (stereo not drawn)	G9a inh inconclusive (no result: Sfp inh, PLK1 PBD inh)
COc1cc(C=O)ccc1OCc1cccc(Br)c1	none
CCOc1ccc(CCNC(=O)c2ccc(Cl)c(S(=O)(=O)N3CCOCC3)c2)cc1OCC	HP1b binding inh inconclusive, JMJD2A Tudor inh inconclusive, BAZ2B inh 56µM, G9a inh 56µM (no result: Sfp inh)
COc1cc(/C=C/C(=O)OCC(=O)Nc2ccc(S(N)(=O)=O)cc2)ccc1O	PLK1 PBD inh 13.4µM
CS(=O)(=O)N1CCCC(C(=O)NCCCN2CCc3ccccc3C2)C1 (stereo not drawn)	JMJD2A Tudor inh 79µM, G9a inh 11µM
Cc1ccc(C23CC4CC(CC(C(=O)NC(C(=O)O)C(C)C)(C4)C2)C3)cc1 (stereo not drawn)	none
O=C1[C@H]2O[C@@H]2[C@@H](O)[C@H]2[C@H]1CCn1c(=O)n(Cc3cc4c(cc3Cl)OCO4)c(=O)n12	none (no result: HP1b binding inh, JMJD2A Tudor inh, BAZ2B inh, G9a inh, PLK1 PBD inh)
CCN(CCO)c1ccc(NC(=S)Nc2cccc(S(=O)(=O)N(C)C)c2)cc1	Sfp inh 50µM, BAZ2B inh inconclusive, G9a inh inconclusive, PLK1 PBD inh 27µM

Compound activity as filed in PubChem BioAssay.
